Inconclusive results are not listed. Activity calls are given as the source filed them. Calls come from the whole dose curve; as a rule, active = well fitted curve in the direction sought with a large enough effect; inconclusive = small, poorly fitted or top-dose-only effect, or another doubt; inactive = no such curve, though single readings can be large; an effect the other way counts as inactive or inconclusive. Where a SMILES comes first, the peptide text is derived from it. [ ]: non-standard residue; d: D form. pGlu = O=C1CC[C@@H](C(=O)O)N1
How the values were obtained:
[1] = qHTS to identify inhibitors of the type 1 interferon - major histocompatibility complex class I in skeletal muscle: primary screen against the NCATS Pharmaceutical Collection (AID 1347407); conditions: human skeletal muscle cells, IFN-b-induced MHC-I HiBiT luminescence, 24 h; series mostly up to 45.9 µM;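 note: luminescence of HiBiT knocked into endogenous HLA-B as interferon-induced MHC class I level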
Method in brief: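 Immortalized human myoblasts (C25cl48) with HiBiT knocked into endogenous HLA-B*08:01 were stimulated with 4.0 ng/ml IFN-beta and treated with compounds ([…] top 46 uM) for 24 hrs at 37 C. HiBiT lytic luminescence read.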

[2] = target: Protein phosphatase 1D (Homo sapiens) (UniProt O15297); test: RapidFire Mass Spectrometry qHTS Assay for Modulators of WT P53-Induced Phosphatase 1 (WIP1) (AID 1347424); conditions: WIP1 dephosphorylation of phosphopeptide, RapidFire MS; series mostly up to 63 µM;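 note: amount of dephosphorylated VEPPL-S-QETFS peptide product formed by WIP1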
Method in brief: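 Mass-spectrometric measurement of dephosphorylated peptide after a 5 min room-temperature reaction of 10 nM WIP1 with 2 uM phosphopeptide, following 1 h compound preincubation in 30 mM MgCl2 buffer.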

[3] = target: Protein phosphatase 1D (Homo sapiens) (UniProt O15297); test: Rhodamine-PBP qHTS Assay for Modulators of WT P53-Induced Phosphatase 1 (WIP1) (AID 1347425); conditions: recombinant WIP1, Rhodamine-PBP phosphate fluorescence, real-time; series mostly up to 57.5 µM
Method in brief: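 Steps: enzyme with Rh-PBP sensor and compounds, room-temperature incubation of 1 hr, baseline read, addition of VEPPL-pS-QETFS (10 uM final), kinetic fluorescence reads at 525/598 nm. Activity equals final minus baseline signal.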

[4] = Primary qHTS for inhibitors of La Crosse Virus (LACV) - induced cell death in SH-SY5Y cells (AID 1508616); conditions: SH-SY5Y LACV cytopathicity rescue, ATP luminescence, 6 d; series mostly up to 4.29 µM;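 note: top concentration of the series differs between compounds; higher means more rescue of cells from virus-induced death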
Method in brief: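 Cytopathicity rescue screen: compounds pinned onto SH-SY5Y cells, which are then infected with LACV (MOI 0.01) and held 6 days at 37C. Percent activity is scaled between infected DMSO control and uninfected DMSO control.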

Measured: Potency

Chain of Protein phosphatase 1D (Homo sapiens) (O15297 whole entry, looked up): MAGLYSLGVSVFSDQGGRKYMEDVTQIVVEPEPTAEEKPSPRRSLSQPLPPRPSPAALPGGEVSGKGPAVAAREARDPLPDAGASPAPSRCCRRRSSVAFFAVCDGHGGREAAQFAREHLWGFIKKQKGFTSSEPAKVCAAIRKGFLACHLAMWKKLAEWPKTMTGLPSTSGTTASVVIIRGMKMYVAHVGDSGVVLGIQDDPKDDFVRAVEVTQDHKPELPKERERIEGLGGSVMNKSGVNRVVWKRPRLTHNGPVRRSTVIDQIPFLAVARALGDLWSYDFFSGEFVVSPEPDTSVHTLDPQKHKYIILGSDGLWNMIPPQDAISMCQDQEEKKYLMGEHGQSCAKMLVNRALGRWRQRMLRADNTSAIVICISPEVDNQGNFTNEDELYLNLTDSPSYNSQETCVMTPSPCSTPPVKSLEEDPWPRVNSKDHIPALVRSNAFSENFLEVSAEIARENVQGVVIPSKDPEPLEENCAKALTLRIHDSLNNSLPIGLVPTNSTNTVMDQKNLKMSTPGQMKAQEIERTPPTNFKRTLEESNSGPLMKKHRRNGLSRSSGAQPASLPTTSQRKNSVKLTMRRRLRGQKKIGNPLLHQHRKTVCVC

C[C@@]12CCC[C@H]1[C@@H]1CC[C@H]3C[C@@H](O)CC[C@]3(C)[C@H]1CC2
inactive: [1] | [2] | [3] | [4]

OC1(c2ccccc2)CCNCC1
inactive: [1] | [2] | [3] | [4]

C=C(C)C(=O)OCC(O)CO (configuration not stated)
inactive: [1] | [2] | [3] | [4]

Nc1nc2ccccc2n1Cc1ccc(F)cc1
inactive: [1] | [2] | [3] | [4]

O=C(O)CCCC[C@@H]1SC[C@@H]2NC(=O)N[C@@H]21
inactive: [1] | [2] | [3] | [4]

CCOC(=O)N1CCC(Nc2ccc(Cl)cc2N)CC1
inactive: [1] | [2] | [3] | [4]

O=C(O)C1CCC1
inactive: [1] | [2] | [3] | [4]

Cc1ncc(CO)c(CO)c1O
inactive: [1] | [2] | [3] | [4]

CC1CC(=O)NN=C1c1ccc(NCC(C)(C)NCC(O)COc2cc(Cl)ccc2C#N)cc1 (configuration not stated)
inactive: [1] | [2] | [3] | [4]

CN(C)[C@@H]1C(=O)C(C(N)=O)=C(O)[C@@]2(O)C(=O)C3=C(O)c4c(O)cccc4C[C@H]3C[C@@H]12
inactive: [1] | [2] | [3] | [4]

CN(C)C(=O)CNC(=O)Cc1ccccc1
inactive: [1] | [2] | [3] | [4]

CN1Cc2cc(C(=O)N3CCC(C4CCNCC4)CC3)ccc2N[C@@H](CC(=O)O)C1=O
inactive: [1] | [2] | [3] | [4]

Cc1c(C)c2c(c(C)c1OC(=O)CCC(=O)OCCO)CC[C@@](C)(CCC[C@H](C)CCC[C@H](C)CCCC(C)C)O2
inactive: [1] | [2] | [3] | [4]

CO/N=C(/C(=O)N[C@@H]1C(=O)N2C(C(=O)OCOC(=O)C(C)(C)C)=C(C)CS[C@H]12)c1csc(N)n1
inactive: [1] | [2] | [3] | [4]

OCCc1ccccc1
inactive: [1] | [2] | [3] | [4]

O=C(NO)c1ccccc1
inactive: [1] | [2] | [3] | [4]

NC(=O)COCCN1CCN(C(c2ccccc2)c2ccc(Cl)cc2)CC1 (configuration not stated)
inactive: [1] | [2] | [3] | [4]

CCC(=O)Oc1ccc2c(c1)CC[C@@H]1[C@@H]2CC[C@@]2(C)[C@H]1C[C@@H](OC(=O)CC)[C@@H]2OC(=O)CC
inactive: [1] | [2] | [3] | [4]

CC(C)C[C@@H]1[C@H](c2ccccc2)OC(=O)N1CCCN1CCCCCC1
inactive: [1] | [2] | [3] | [4]

O=C1CC2(CCCC2)CC(=O)N1CCNCC1COc2ccccc2O1 (configuration not stated)
inactive: [1] | [2] | [3] | [4]

Nc1ccc([N+](=O)[O-])c(C(F)(F)F)c1
inactive: [1] | [2] | [3] | [4]

c1ccc2occc2c1
inactive: [1] | [2] | [3] | [4]

O=C(CCCCCCCCC#CI)Oc1ccccc1
inactive: [1] | [2] | [3] | [4]

CC(=O)OCC[N+](C)(C)C
inactive: [1] | [2] | [3] | [4]

C/C(=C1\CCOC(=O)S1)N(C=O)Cc1cnc(C)nc1N
inactive: [1] | [2] | [3] | [4]

CC(C)(C)c1cc(C=O)cc(C(C)(C)C)c1O
inactive: [1] | [2] | [3] | [4]

O=C1CCCc2c(O)cccc21
inactive: [1] | [2] | [3] | [4]

CCNC(=O)[C@@H]1CCCN1C(=O)[C@H](CCCN=C(N)N)NC(=O)[C@H](CC(C)C)NC(=O)CNC(=O)[C@H](Cc1ccc(O)cc1)NC(=O)[C@H](CO)NC(=O)[C@H](Cc1c[nH]c2ccccc12)NC(=O)[C@H](Cc1cnc[nH]1)NC(=O)[C@@H]1CCC(=O)N1 ([pGlu]HWSYGLRP-NHEt)
inactive: [1] | [2] | [3] | [4]

CCC[C@H](N[C@@H](C)C(=O)N1[C@H](C(=O)O)C[C@@H]2CCCC[C@@H]21)C(=O)OCC
inactive: [1] | [2] | [3] | [4]

CCOCCn1c(C2CCN(CCc3ccc(C(C)(C)C(=O)O)cc3)CC2)nc2ccccc21
inactive: [1] | [2] | [3] | [4]

CCCN(CCC)C(=O)C(CCC(=O)OCCCN1CCN(CCOC(=O)Cc2c(C)n(C(=O)c3ccc(Cl)cc3)c3ccc(OC)cc23)CC1)NC(=O)c1ccccc1 (configuration not stated)
inactive: [1] | [2] | [3] | [4]

CC(C)=CCC/C(C)=C/CC/C(C)=C/CCC(=O)OC/C=C(\C)CCC=C(C)C
inactive: [1] | [2] | [3] | [4]

CCCCN(CCCC)C(C(N)=O)c1ccc(OC)cc1 (configuration not stated)
inactive: [1] | [2] | [4]

COc1ccc2c(c1)CCCC2=O
inactive: [1] | [2] | [4]

CC(C)C(=O)OCc1cccc(OC(=O)[C@@H]2N3C(=O)[C@@H](NC(=O)Cc4ccccc4)[C@H]3SC2(C)C)c1
inactive: [1] | [2] | [3] | [4]

O=C(CO)[C@@H](O)[C@H](O)[C@@H](O)CO
inactive: [1] | [2] | [3] | [4]

CCN1CCN(c2cc(-c3ccc(F)cc3)c3c(n2)CCCCCC3)CC1
inactive: [1] | [2] | [3] | [4]

CCOc1ccccc1OCC1CNCCO1 (configuration not stated)
inactive: [1] | [2] | [3] | [4]

CCc1cc(S(=O)(=O)O)c2cc(C(C)C)cccc1-2
inactive: [1] | [2] | [4]

O=[N+]([O-])c1nccn1CO[C@@H](CO)[C@H](O)CO
inactive: [1] | [2] | [3] | [4]

CC(=O)OCC(=O)[C@@]1(O)[C@H](OC(C)=O)C[C@H]2[C@@H]3CCC4=CC(=O)C=C[C@]4(C)[C@@]3(F)[C@@H](O)C[C@@]21C
inactive: [1] | [2] | [3] | [4]

Cc1ccc(/C=N/n2c(-c3ccccc3)csc2=S)cc1
inactive: [1] | [2] | [3] | [4]

O=C(NN1CCCC1)NS(=O)(=O)c1ccc(Cl)cc1
inactive: [1] | [2] | [4]

COc1cc(OC)nc(O[C@H](C(=O)O)C(OC)(c2ccccc2)c2ccccc2)n1
inactive: [1] | [2] | [4]

COc1ccc2c(c1)c(CC(=O)OC/C=C(\C)CC/C=C(\C)CCC=C(C)C)c(C)n2C(=O)c1ccc(Cl)cc1
inactive: [1] | [2] | [3] | [4]

CCCC(=O)O[C@]1(C(=O)CC)CC[C@H]2[C@@H]3CCC4=CC(=O)CC[C@]4(C)[C@H]3[C@@H](O)C[C@@]21C
inactive: [1] | [2] | [3] | [4]

C1N2CN3CN1CN(C2)C3
inactive: [1] | [2] | [3] | [4]

Cc1c(F)cc2c(=O)c(C(=O)O)cn3c2c1CCC3C (configuration not stated)
inactive: [1] | [2] | [3] | [4]

Cc1c(N)cccc1C(F)(F)F
inactive: [1] | [2] | [4]

CCC1(c2cnc[nH]2)Cc2ccccc2C1
inactive: [1] | [2] | [4]

CC(C)(C)NCC(O)COc1ccccc1OCC1CCCO1 (configuration not stated)
inactive: [1] | [2] | [3] | [4]
